# The list is not random: actives were taken first. Their share in the collection is about 19%.
# TDP1 cell CPT = qHTS for Inhibitors of human tyrosyl-DNA phosphodiesterase 1 (TDP1): qHTS in cells in presence of CPT; chicken DT40 Tdp1-/-;hTDP1 cells + 20 nM CPT, ATP luminescence, 48 h; 420,000 compounds, 12% hits; Potency, µM (doses to about 46.2 µM), inactives show top-dose activity change, negative = growth inhibition, most hits filed as inhibitors; AID 686979, 2013; note: potency is the fitted concentration of half-maximal effect; nearly all actives have a fitted effect of over 55% in size
#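 Chicken DT40 Tdp1-/- cells complemented with human TDP1, 400 cells/well, exposed to compounds plus 20 nM camptothecin for at least 48 h at 37 C; viability read as ATP content by CellTiter-Glo luminescence.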
# TDP1 cell noCPT = qHTS for Inhibitors of human tyrosyl-DNA phosphodiesterase 1 (TDP1): qHTS in cells in absence of CPT; Potency, µM (highest dose often 46.2 µM), for the others: at the top dose activity change, negative = growth inhibition, actives largely listed as inhibitors; DT40 Tdp1-/- hTDP1 cells, no CPT, ATP luminescence, 48 h; 420,000 compounds, 15% hits; note: potency is the fitted concentration of half-maximal effect; nearly all actives have a fitted effect of over 55% in size
#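 Growth of hTDP1-complemented DT40 Tdp1-knockout cells is measured by ATP luminescence after at least 48 hr compound exposure at 37 °C, with DMSO substituting for the 20 nM CPT used in the parallel screen.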
# HT1080-NT tox = qHTS for induction of synthetic lethality in tumor cells producing 2HG: qHTS for the HT-1080-NT fibrosarcoma cell line; 360,000 compounds, 1.6% hits; Potency, µM (highest dose often 46.1 µM), for the others: at the top dose activity, negative = less viability, usual class: cytotoxic; HT-1080-NT fibrosarcoma viability, CellTiter-Glo ATP luminescence, 48 h;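 note: NT is the 2HG producing partner of a matched IDH1 knockdown line; potency is the fitted concentration of half-maximal effect; 0% = DMSO-treated cells and -100% = media-only wells without cells; nearly all actives have a fitted effect of over 55% in size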
#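 Read-out is CellTiter-Glo luminescence after 10 minutes at room temperature, following 48 hours' compound treatment of HT-1080-NT cells (750 cells/well, RPMI, 5% FBS, 37 degrees C).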
# IL-1B inflam inh = qHTS for Inhibitors of Inflammasome Signaling: IL-1-beta AlphaLISA Primary Screen | activity change, % at 57.5 µM | 360,000 compounds, 4.7% hits | THP-1 LPS/ATP IL-1B secretion, AlphaLISA, 16 h; hits give low values; in the data active = activity change below about -50%; inconclusive = mostly about -30% to -49%
#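 Secreted IL-1B measured by AlphaLISA bead assay after 16 h compound exposure of THP-1 cells; compounds (final up to 57.5 uM) added 1 h before LPS (250 ng/mL) and ATP (1.25 mM) stimulation; lower signal means less secretion.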
# HT1080 IDH1KD tx = qHTS for induction of synthetic lethality in tumor cells producing 2HG: qHTS for the HT-1080-IDH1KD cell line | HT-1080 IDH1 knockdown viability, ATP luminescence, 48 h | AID 686971, 2013 | Potency, µM (titrated, usually from 46.1 µM), without a hit: at the highest dose activity, negative = toxicity, usual class: cytotoxic | 360,000 compounds, 2% hits;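 note: potency is the fitted concentration of half-maximal effect; 0% = DMSO wells and -100% = cell-free medium wells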
#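 Viability of IDH1-knockdown HT-1080 fibrosarcoma cells was assessed by CellTiter-Glo after 48 h at 37 °C with titrated compound; concentration-effect curves were classified by fit quality and response size.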
# * = called active by the depositor; ? = inconclusive; / = not tested or not shown; ! = a repeat was not active; [ ] = another dose, or the depositor's remark. Unless noted, calls come from the whole dose curve; as a rule, active = well fitted curve in the direction sought with a large enough effect; inconclusive = small, poorly fitted or top-dose-only effect, or another doubt; inactive = no such curve, though single readings can be large; an effect the other way counts as inactive or inconclusive. Unless noted, % is set by controls: 0 for no effect and ±100 for the full control effect.
SMILES,TDP1 cell CPT,TDP1 cell noCPT,HT1080-NT tox,IL-1B inflam inh,HT1080 IDH1KD tx
CCCCCc1c(-c2ccccc2)ncn1CCc1ccccc1OC,23µM*,15µM*,?,0,?
C/C(=N\NC(=O)c1cccs1)c1cccnc1,15µM*,26µM*,12%,-12,16%
CC(C)N1CCc2c(sc(NC(=O)c3ccc(C(=O)c4ccccc4)cc3)c2C(N)=O)C1,?,23µM*,21µM*,-98*,18µM*
NS(=O)(=O)c1ccc(N2N=C(c3ccccc3)CC2c2ccccc2)cc1 (stereo unspecified),?,?,?,-52*,?
CC(=O)N1C(=O)C(=C2C=C(C)OC(C)=C2)c2ccccc21,?,?,14%,-6,10%
Cc1cc(=O)c2cccc(Br)c2[nH]1,-22%,-21%,0%,13,-2%
CCOc1cccc(-c2cc(NCCc3ccccn3)n3nccc3n2)c1,?,?,5%,6,18%
C=CCOC(=O)N1CCC2CC1c1cc(-c3cccc(C)c3)ccc12 (stereo unspecified),?,?,-8%,21,-14%
Cc1ccc(NC(=O)c2nc[nH]c2C(=O)Nc2ccccc2F)cc1,?,?,?,0,10%
COc1ccc2nc(N3C(=O)CNC3=S)sc2c1,7.3µM*,7.3µM*,-1%,?,0%
O=C1C2C3c4ccccc4C(c4ccccc43)C2c2nc3ccccc3n21 (stereo unspecified),4.1µM*,4.1µM*,-18%,18,-5%
CC(=O)Nc1ccc(Nc2ncnc3c2cnn3-c2ccccc2)cc1,?,?,-8%,-16,-1%
CCOC(=O)CC(NC(=O)CCc1c(C)nc2cc(-c3ccccc3)nn2c1C)c1ccc(C)cc1 (stereo unspecified),16µM*,18µM*,/,/,/
COCCNC(=S)NN=C1CCC(c2ccccc2)CC1 (stereo unspecified),?,5.2µM*,-10%,14,-15%
CCc1nc2c(OCc3ccc(F)cc3)cccn2c1N(C)C(=O)c1ccco1,-18%,?,0%,-1,16%
O=C(CCn1cnc2onc(-c3ccc(F)cc3)c2c1=O)Nc1ccc(F)c(Cl)c1,13µM*,15µM*,/,/,/
Cc1cc(N2CCOCC2)n2nc(-c3cccc(F)c3)cc2n1,-21%,-9%,20%,30,11%
Cc1cc(C)c2c(c1)/C(=c1/sc3n(c1=O)CN(c1ccccc1)CN=3)C(=O)N2,10µM*,16µM*,0%,-9,?
COc1ccc(F)cc1CN1CCN(c2ncnc3scc(-c4ccccc4)c23)CC1,15µM*,16µM*,-23%,/,?
C#CCOCCOCCOCCNc1nc(N2CCN(C(=O)CCCCCCCCCCNC(=O)Cn3cc(C[C@@H](C)O)nn3)CC2)nc(N2CCN(C(=O)CCCCCCCCCCNC(=O)Cn3cc(C[C@@H](C)O)nn3)CC2)n1,6.5µM*,9.2µM*,?,10,?
COc1ccc2c(c1OC)C(=O)N1c3ccccc3C(=O)OC21 (stereo unspecified),-4%[9.04 µM],3%[9.04 µM],/,/,/
Cc1ccc(SC[C@H](C)CN2CC[C@H](NC(=O)OCc3ccccc3)CCC2=O)cc1,16µM*!,11µM*,-3%,19,2%
COc1ccccc1N1CCN(c2nc(CNC(=O)c3ccc(C)c(C)c3)nc3ccccc23)CC1,0%,-29%,/,/,/
CC1CCCCC1NCC(=O)Nc1ccccc1-c1ccccc1 (stereo unspecified),?,18µM*,-4%,-2,-7%
O=C(Nc1nc2ccc(S(=O)(=O)N3CCCC3)cc2s1)c1cccc(F)c1,?,12µM*,/,/,/
SMILES,TDP1 cell CPT,TDP1 cell noCPT,HT1080-NT tox,IL-1B inflam inh,HT1080 IDH1KD tx
CCCC(=O)Nc1ccc(NC(=S)NC(=O)c2ccccc2[N+](=O)[O-])cc1,?,29µM*,?,4,?
O=C(NCc1ccccc1)C(c1cc2ccccc2o1)n1c(=O)c(-c2cc3ccccc3[nH]2)nc2ccccc21 (stereo unspecified),?,?,-25%,64,?
Cc1cc(=O)cc2oc3cc(N)c(-c4c(C)cc(O)cc4O)c(C)c3nc1-2,5%,-24%,/,/,/
CN(Cc1ccccc1)C(=O)c1ccc2c(c1)OCO2,4%,-6%,-6%,-6,2%
FC(F)(F)c1cccc(-n2cc(-c3ccccc3)c3c(N4CCCCC4)ncnc32)c1,?,23µM*,/,/,/
O=C(COc1cccc(C(F)(F)F)c1)Nc1cccc(S(=O)(=O)NC2=NCCCCC2)c1,23µM*,26µM*,-13%,-17,-4%
C/C(=N\NC(=O)Cc1ccccc1)c1ccc(Br)s1,3%,2%,13%,16,20%
N#CCC(=O)Nc1ccc(C(=O)Nc2cccc(S(=O)(=O)N3CCCC3)c2)cc1,-4%,-6%,4%,19,3%
CC(C)COc1ccccc1C1CC(=O)Nc2cc3c(cc21)OCO3 (stereo unspecified),2.6µM*,4.1µM*,/,/,/
COC(=O)c1ccc(/C=N/Nc2nc3ccccc3[nH]2)cc1,?,?,?,-8,?
O=C1Nc2c(c(=O)[nH]c(=O)n2-c2ccc(F)cc2)C1(NS(=O)(=O)c1ccccc1)C(F)(F)F (stereo unspecified),-13%,-9%,24%,6,19%
C[C@H](CO)N1C[C@H](C)[C@@H](CN(C)Cc2ccc(Cl)c(Cl)c2)Oc2c(NC(=O)C3CC3)cccc2C1=O,16µM*,23µM*,-30%,-84*,-4%
COc1ccc(OC)c(CNC(=O)c2ccc(Sc3ccc(C)cc3)c(N)c2)c1,23µM*,21µM*,/,/,/
COc1ccc(Br)cc1S(=O)(=O)Nc1cc(-c2cn3ccccc3n2)ccc1C,?,13µM*,/,/,/
Cc1cc(NC(=O)c2c(C)noc2C)no1,3%,-13%,0%,20,-1%
O=C(COc1ncnc2ccccc12)Nc1cc([N+](=O)[O-])ccc1F,-3%,3%,9%,-4,0%
Cc1ccc(C(=O)N(C)CC(=O)Nc2ccc(N3CCOCC3)cc2)s1,-16%,-8%,11%,-7,11%
CCOCC(=O)Nc1c(C(=O)N2CCN(c3ncccn3)CC2)oc2ccccc12,?,12µM*,0%,-12,-2%
CN(C)c1ccc(N=Cc2cccc3ccccc23)cc1,4.5µM*,4µM*,/,/,/

# Assay outcomes as filed in PubChem.
